Our source for the cytotoxicity call values is the antibiotic and cytotoxicity screens of Wong et al. (2023).

Out of some 39,000 compounds screened, about 1,500 (3.8%) were called active. The sample as a whole holds a higher share of actives than the screen did.

The subject of the assay is HSkMC (human skeletal muscle cells). The experiment in a line: cytotoxicity call (relative viability < 0.9). The conditions noted are these: 10 µM.
For `C[C@H](CO)N1C[C@H](C)[C@@H](CN(C)S(=O)(=O)c2ccc(F)cc2)Oc2ccc(NC(=O)Nc3ccc(C(F)(F)F)cc3)cc2C1=O`, the cytotoxicity call was “inactive”. Take `O=C(N[C@H]1CC[C@H](CC(=O)N2CCOCC2)O[C@H]1CO)c1ccc2c(c1)OCO2`: the cytotoxicity call was “inactive”. As for `COc1cccc(Nc2ncnn3ccc(CN4CC[C@@H](N)[C@H](O)C4)c23)c1`, the entry is “inactive”; as for `C[C@@H]1CCCCO[C@H](CN(C)S(C)(=O)=O)[C@@H](C)CN([C@@H](C)CO)C(=O)c2cc(NS(=O)(=O)c3ccccc3)ccc2O1`, “inactive”. As to `COc1cc2c(N3CCN(C(=O)Nc4ccc(OC(C)C)cc4)CC3)ncnc2cc1OCCCN1CCCCC1`, the cytotoxicity call is “inactive”. With `C[C@H]1CN([C@@H](C)CO)S(=O)(=O)c2ccc(C#Cc3ccncc3)cc2O[C@@H]1CN(C)S(=O)(=O)c1ccc(F)cc1` the entry was “active”; with `COc1ccc(S(=O)(=O)N(C)C[C@H]2Oc3ccc(NS(C)(=O)=O)cc3C(=O)N([C@H](C)CO)C[C@@H]2C)cc1`, “inactive”; with `COc1ccc(S(=O)(=O)Nc2ccc3c(c2)CC(=O)N([C@@H](C)CO)C[C@@H](C)[C@@H](CN(C)Cc2ccc(-c4ccccc4)cc2)O3)cc1`, “inactive”. With `C[C@@H]1CN([C@@H](C)CO)C(=O)c2cc(NS(=O)(=O)c3ccc(F)cc3)ccc2O[C@@H]1CN(C)CC1CC1` the entry was “inactive”. Take `C[C@H](CO)N1C[C@H](C)[C@H](CN(C)S(=O)(=O)c2ccc(F)cc2)Oc2cc(C#Cc3ccncc3)ccc2S1(=O)=O`: the cytotoxicity call was “inactive”.

On to `C[C@@H]1CN([C@@H](C)CO)C(=O)c2cc(NC(=O)Nc3ccc(F)cc3)ccc2O[C@H]1CN(C)Cc1ccc(Oc2ccccc2)cc1`, for which the cytotoxicity call was “inactive”. With `C[C@@H]1CN([C@H](C)CO)C(=O)CCCn2nncc2CO[C@@H]1CN(C)Cc1ccc(C(=O)Nc2ccccc2N)cc1` the entry was “inactive”. For `Cc1ccc(S(=O)(=O)Nc2ccc3c(c2)C(=O)N([C@@H](C)CO)C[C@H](C)[C@@H](CN(C)Cc2ccc(Cl)c(Cl)c2)OCCCC[C@H](C)O3)cc1`, the cytotoxicity call was “active”. As for `C[C@H]1CN([C@@H](C)CO)C(=O)Cc2cc(NC(=O)Nc3ccc(F)cc3)ccc2O[C@@H]1CN(C)C(=O)Nc1ccc(C(F)(F)F)cc1`, the entry is “inactive”. With `CC(C)(C)S(=O)N1Cc2cc(C(=O)N[C@@H]3CCN(Cc4ccccc4)C3)nc(-c3cccc(C#CCC4CCCC4)c3)c2[C@@H]1CCO` (stereo partly specified) the entry was “inactive”; with `O=C(N[C@@H](c1ccccc1)c1ccc2ccccc2n1)C1CCN(Cc2cccc(C(F)(F)F)c2)CC1`, “inactive”. With `C[C@@H]1CN([C@@H](C)CO)C(=O)c2cccc(NC(=O)Nc3ccc(C(F)(F)F)cc3)c2O[C@H]1CN(C)Cc1ccccc1` the entry was “active”; with `O=C(C1=C[C@H](c2ccsc2)C[C@H](OCCCCO)O1)N1CCN(Cc2ccc3c(c2)OCO3)CC1`, “inactive”; with `CCCNC(=O)C[C@@H]1CC[C@H]2[C@H](COc3ccc(NS(=O)(=O)c4ccccc4C)cc3C(=O)N2C)O1`, “inactive”. Take `CCCCC[C@H]1C[C@H]1C[C@H]1C[C@H]1CCCCCCCC(=O)O`: the cytotoxicity call was “inactive”. As for `O=C(CCCCCCC(=O)Nc1ccc([C@H]2O[C@@H](CSc3ccncc3)C[C@H](c3ccccc3)O2)cc1)NO`, the entry is “inactive”. With `C[C@H](CO)N1C[C@H](C)[C@@H](CN(C)Cc2ccc(-c3ccccc3)cc2)Oc2ccc(NC(=O)Nc3ccc(F)cc3)cc2CC1=O` the entry was “inactive”; with `Cc1ccc(S(=O)(=O)Nc2ccc3c(c2)CC(=O)N([C@H](C)CO)C[C@H](C)[C@H](CN(C)Cc2ccc(-c4ccccc4)cc2)O3)cc1`, “inactive”.

As for `C[C@H]1CN([C@@H](C)CO)C(=O)c2cc(C#Cc3ccccc3)cnc2O[C@H]1CN(C)C(=O)CCN1CCCCC1`, the cytotoxicity call was “inactive”. As for `C[C@H](CO)N1C[C@H](C)[C@H](CN(C)CC2CCCCC2)Oc2ccc(NC(=O)Nc3ccc(F)cc3)cc2C1=O`, the entry is “inactive”. In the case of `COc1ccccc1CNC(=O)C[C@@H]1C[C@@H]2c3cc(NC(=O)c4ccc5c(c4)OCO5)ccc3O[C@@H]2[C@H](CO)O1`, the cytotoxicity call was “inactive”. With `C[C@@H]1CN([C@H](C)CO)S(=O)(=O)c2ccc(-c3ccc(C(=O)N(C)C)cc3)cc2O[C@H]1CN(C)C(=O)C1CC1`, the cytotoxicity call is “inactive”. `CC(C)c1c(O)ccc2c1CCC1C(C)(C)CCCC21C` (stereo unspecified): the cytotoxicity call was “inactive”.

In the case of `COc1ccc(C(=O)CO)cc1`, the cytotoxicity call was “inactive”.

`C[C@H]1CN([C@@H](C)CO)C(=O)c2cc(NS(=O)(=O)c3ccccc3)ccc2O[C@H]1CN(C)CC1CC1`: the cytotoxicity call was “inactive”. Take `COc1ccc(S(=O)(=O)N(C)C[C@@H]2Oc3ccc(NS(C)(=O)=O)cc3CC(=O)N([C@H](C)CO)C[C@H]2C)cc1`: the cytotoxicity call is “inactive”. As for `C[C@@H]1CN([C@@H](C)CO)C(=O)c2cccc(NC(=O)Nc3ccc4c(c3)OCO4)c2O[C@H]1CN(C)Cc1ccc(C(F)(F)F)cc1`, the entry is “active”. As for `COc1cccc(NC(=O)N(C)C[C@H]2Oc3cc(C#Cc4ccncc4)ccc3S(=O)(=O)N([C@H](C)CO)C[C@@H]2C)c1`, the entry is “inactive”; as for `C[C@@H]1CN([C@H](C)CO)C(=O)c2cc(NS(=O)(=O)c3ccc(Cl)cc3)ccc2O[C@@H](C)CCCCO[C@H]1CN(C)Cc1ccc(C(F)(F)F)cc1`, “active”; as for `C[C@H](CO)N1C[C@H](C)[C@H](CN(C)CC2CC2)OCCCC[C@H](C)Oc2ccc(NC(=O)Nc3ccc(C(F)(F)F)cc3)cc2C1=O`, “inactive”. Take `O=C(O)C1=CCCNC1`: the cytotoxicity call was “inactive”.

Turning to `C[C@@H]1CN([C@H](C)CO)C(=O)Cc2cc(NC(=O)Nc3ccc(F)cc3)ccc2O[C@@H]1CN(C)Cc1ccc(-c2ccccc2)cc1`, the cytotoxicity call was “inactive”. With `C[C@@H]1CN([C@@H](C)CO)C(=O)c2cccc(NC(=O)c3ccc(-c4nccs4)cc3)c2O[C@H]1CN(C)Cc1ccc(Oc2ccccc2)cc1` the entry was “inactive”; with `CO[C@@H]1[C@@H](OC(=O)c2ccc(C)[nH]2)[C@@H](O)[C@@H](Oc2ccc3c(c2C)OC(=O)[C@H](NC(=O)c2[nH]cc(CC(=O)Nc4cc5ccc(O[C@@H]6OC(C)(C)[C@H](OC)[C@@H](OC(=O)c7ccc(C)[nH]7)[C@H]6O)c(C)c5oc4=O)c2C)C3)CC1(C)C`, “active”; with `Cc1noc(C)c1S(=O)(=O)N(C)C[C@H]1OCCCC[C@H](C)Oc2ccc(NC(=O)Nc3ccccc3)cc2C(=O)N([C@H](C)CO)C[C@@H]1C`, “active”. With `C[C@@H]1CN([C@@H](C)CO)C(=O)c2cc(NC(=O)NC3CCCCC3)ccc2O[C@H]1CN(C)Cc1ccc(Oc2ccccc2)cc1` the entry was “active”; with `C[C@H](CO)N1C[C@H](C)[C@H](CN(C)Cc2ccc(C(F)(F)F)cc2)Oc2c(NC(=O)Nc3ccc(C(F)(F)F)cc3)cccc2C1=O`, “inactive”. Turning to `C[C@@H]1CN([C@@H](C)CO)C(=O)c2cc(C#Cc3ccccc3F)cnc2O[C@H]1CN(C)C(=O)c1ccc2c(c1)OCO2`, the cytotoxicity call is “inactive”. `C[C@@H]1CCCCO[C@@H](CN(C)Cc2ccc(C(F)(F)F)cc2)[C@H](C)CN([C@H](C)CO)C(=O)c2cc(NC(=O)Nc3ccc4c(c3)OCO4)ccc2O1`: the cytotoxicity call was “active”. As for `O=C(C[C@@H]1C[C@@H]2c3cc(NS(=O)(=O)c4ccc(F)cc4)ccc3O[C@@H]2[C@@H](CO)O1)N1CCOCC1`, the entry is “inactive”. As to `CCn1cc(-c2ccnc3[nH]c(-c4cccc(CN(C)C)c4)cc23)c(-c2ccc(NC(=O)N(C)C)cc2)n1`, the cytotoxicity call was “active”.
